# Measured values reported in PubChem BioAssay (EPA / NIEHS).
# Calls of active or inactive are those of the source. The calls were made as follows: active = hit-call score of the fitted dose curve at least 0.9, where 1 is the maximum; inactive = score below 0.9.
# Legend:
# [1] = ATG_ERE_CIS: Attagene CIS-FACTORIAL HepG2 Assay for Estrogen Response Element (ERE) (AID 2282940); settings: HepG2 ERE cis-reporter, Attagene RNA transcript; actives raise or lower the signal
# Method in brief: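 Transient MRTU transfection of human HepG2; cis-element promoters; 24 h dosing; total RNA → RT (oligo dT) → PCR → 6-FAM primer extension → HpaI digest → CE fluorescence. Bidirectional fit, DMSO baseline.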
# [2] = ATG_Ets_CIS: Attagene CIS-FACTORIAL HepG2 Assay for human Erythroblast Transformation Specific (ETS) (AID 2282941); settings: HepG2 ETS cis-reporter transcription, actives raise or lower the signal
# Method in brief: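 Human HepG2 hepatoma cells were transiently transfected with promoter-driven reporter constructs and treated for 24 hours. Reporter transcripts were quantified by RT-PCR with fluorescent primer extension; bidirectional curve fitting used DMSO as reference.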
# [3] = biological target: Hepatocyte nuclear factor 3-beta (Homo sapiens) (UniProt Q9Y261); assay: ATG_FoxA2_CIS: Attagene CIS-FACTORIAL HepG2 Assay for human Forkhead box A2 (FOXA2) (AID 2282942); settings: HepG2 cis-reporter transcription factor activity, 24 h; actives raise or lower the signal
# Chain of Hepatocyte nuclear factor 3-beta (Homo sapiens) (Q9Y261 whole entry, looked up): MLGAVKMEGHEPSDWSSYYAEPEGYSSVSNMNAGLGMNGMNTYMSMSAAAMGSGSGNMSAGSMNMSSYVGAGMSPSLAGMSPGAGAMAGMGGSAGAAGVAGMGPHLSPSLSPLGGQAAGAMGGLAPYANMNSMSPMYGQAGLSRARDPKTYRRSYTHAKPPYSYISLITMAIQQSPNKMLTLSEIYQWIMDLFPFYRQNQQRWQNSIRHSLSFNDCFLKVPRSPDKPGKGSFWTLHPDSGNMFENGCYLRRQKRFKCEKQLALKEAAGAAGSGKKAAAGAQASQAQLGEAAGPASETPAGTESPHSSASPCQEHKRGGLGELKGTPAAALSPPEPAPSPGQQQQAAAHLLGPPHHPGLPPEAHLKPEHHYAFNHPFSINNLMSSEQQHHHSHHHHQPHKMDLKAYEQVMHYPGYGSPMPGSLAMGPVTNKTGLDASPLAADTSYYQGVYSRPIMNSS
# Method in brief: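 Transient MRTU transfection of HepG2 liver cells; 24 h treatment; total RNA → oligo(dT) RT → PCR → FAM primer extension → HpaI cut → CE. Bidirectional fit vs DMSO.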
# [4] = ATG_FoxO_CIS: Attagene CIS-FACTORIAL HepG2 Assay for human Forkhead box O (FoxO) (AID 2282943); settings: HepG2 Attagene cis-reporter, FoxO element, mRNA; actives raise or lower the signal
# Method in brief: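 Human hepatoma HepG2 cells carry transiently introduced reporter transcription units controlled by cis promoter elements. Chemical treatment lasted 24 h, and mRNA signal was compared with DMSO.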
# [5] = ATG_GATA_CIS: Attagene CIS-FACTORIAL HepG2 Assay for human GATA Binding Protein (AID 2282944); settings: HepG2 GATA cis-element reporter, Attagene multiplex mRNA; actives raise or lower the signal
# Method in brief: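 Transient MRTU transfection, HepG2, 24 h compound exposure. Total RNA → oligo(dT) RT → PCR → 6-FAM primer extension → HpaI cut → CE. Bidirectional fit vs DMSO.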
# [6] = ATG_GLI_CIS: Attagene CIS-FACTORIAL HepG2 Assay for human Zinc Finger Protein GLI1 (AID 2282945); settings: HepG2, Attagene cis-factorial reporter mRNA, GLI element; actives raise or lower the signal
# Method in brief: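 Bidirectional curve fits relative to DMSO, using reporter mRNA levels from RT-PCR plus capillary electrophoresis. Cells were HepG2 transiently carrying cis-regulated reporter constructs, harvested 24 h after dosing.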
# [7] = biological target: Bile acid receptor (Homo sapiens) (UniProt Q96RI1); assay: ATG_IR1_CIS: Attagene CIS-FACTORIAL HepG2 Assay for human Nuclear Receptor Subfamily 1 Group H Member 4 (NR1H4), IR1 submotif (AID 2282946); settings: IR1 reporter transcription, actives raise or lower the signal
# Chain of Bile acid receptor (Homo sapiens) (Q96RI1 whole entry, looked up, the tested form may be a part): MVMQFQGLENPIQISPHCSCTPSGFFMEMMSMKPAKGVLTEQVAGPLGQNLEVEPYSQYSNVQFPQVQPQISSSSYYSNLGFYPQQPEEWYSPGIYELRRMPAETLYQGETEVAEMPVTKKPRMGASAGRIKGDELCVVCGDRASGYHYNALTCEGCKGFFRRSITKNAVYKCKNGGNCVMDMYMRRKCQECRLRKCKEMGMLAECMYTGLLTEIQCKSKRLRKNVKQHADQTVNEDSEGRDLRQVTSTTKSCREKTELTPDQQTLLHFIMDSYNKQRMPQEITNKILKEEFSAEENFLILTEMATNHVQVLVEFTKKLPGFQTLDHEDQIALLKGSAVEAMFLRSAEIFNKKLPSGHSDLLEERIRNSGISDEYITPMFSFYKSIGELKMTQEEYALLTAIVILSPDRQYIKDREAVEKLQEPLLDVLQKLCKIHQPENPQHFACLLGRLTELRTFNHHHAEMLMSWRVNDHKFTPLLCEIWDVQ
# Method in brief: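 Cells (human HepG2) carry transiently transfected cis-promoter reporter transcription units. Compounds are incubated 24 h, total RNA is reverse-transcribed and amplified, and labelled fragments are resolved by capillary electrophoresis. Curves use DMSO as baseline.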
# [8] = ATG_GRE_CIS: Attagene CIS-FACTORIAL HepG2 Assay for human Glucocorticoid Response Elements (GRE) (AID 2282947); settings: HepG2 GRE cis-reporter, Attagene multiplex mRNA; actives raise or lower the signal
# Method in brief: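 Transient MRTU transfection of human HepG2 liver cells; cis-regulated reporters report endogenous factors. 24 h dosing → RNA isolation → RT-PCR → 6-FAM primer extension → HpaI cut → CE fragment analysis. Bidirectional fit, DMSO negative control.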
# [9] = ATG_ISRE_CIS: Attagene CIS-FACTORIAL HepG2 Assay for human Interferon Regulatory Factor 1 (IRF1) binding to an Interferon-Stimulated Response Element (ISRE) (AID 2282948); settings: HepG2 ISRE cis-reporter (Attagene), mRNA transcription readout; actives raise or lower the signal
# Method in brief: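 Cell-based cis-reporter assay; HepG2; 24 h exposure; reporter mRNA by RT-PCR plus capillary electrophoresis fluorescence; activity in either direction scored relative to DMSO.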
# [10] = ATG_M_32_CIS: Attagene CIS-FACTORIAL HepG2 Assay for M32 Transcription Factor (Internal Marker) (AID 2282949); settings: HepG2 Attagene cis-factorial M32 reporter, mRNA; actives raise or lower the signal;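 also: background control marker of the multiplexed CIS panel rather than a real target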
# Method in brief: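 Fluorescent capillary electrophoresis peaks of HpaI-digested, FAM-labelled RT-PCR reporter products give the signal. Source: transiently transfected human liver HepG2 cells, 24 h after chemical dosing; bidirectional fitting against DMSO.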
# [11] = ATG_M_06_CIS: Attagene CIS-FACTORIAL HepG2 Assay for M06 Transcription Factor (Internal Marker) (AID 2282950); settings: HepG2 Attagene CIS-FACTORIAL M06 internal marker reporter; actives raise or lower the signal
# Method in brief: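 Read-out is fluorescence of labelled reporter cDNA fragments resolved by capillary electrophoresis after RT-PCR. Cells: HepG2 carrying transfected cis-promoter reporter units, treated 24 h. Gain or loss of signal fitted relative to DMSO.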
# [12] = biological target: Hypoxia-inducible factor 1-alpha (Homo sapiens) (UniProt Q16665); assay: ATG_HIF1a_CIS: Attagene CIS-FACTORIAL HepG2 Assay for human Hypoxia Inducible Factor 1 (HIF1A) (AID 2282951); settings: HepG2 Attagene cis-factorial HIF1a reporter transcription; actives raise or lower the signal
# Chain of Hypoxia-inducible factor 1-alpha (Homo sapiens) (Q16665 whole entry, looked up, the tested form may be a part): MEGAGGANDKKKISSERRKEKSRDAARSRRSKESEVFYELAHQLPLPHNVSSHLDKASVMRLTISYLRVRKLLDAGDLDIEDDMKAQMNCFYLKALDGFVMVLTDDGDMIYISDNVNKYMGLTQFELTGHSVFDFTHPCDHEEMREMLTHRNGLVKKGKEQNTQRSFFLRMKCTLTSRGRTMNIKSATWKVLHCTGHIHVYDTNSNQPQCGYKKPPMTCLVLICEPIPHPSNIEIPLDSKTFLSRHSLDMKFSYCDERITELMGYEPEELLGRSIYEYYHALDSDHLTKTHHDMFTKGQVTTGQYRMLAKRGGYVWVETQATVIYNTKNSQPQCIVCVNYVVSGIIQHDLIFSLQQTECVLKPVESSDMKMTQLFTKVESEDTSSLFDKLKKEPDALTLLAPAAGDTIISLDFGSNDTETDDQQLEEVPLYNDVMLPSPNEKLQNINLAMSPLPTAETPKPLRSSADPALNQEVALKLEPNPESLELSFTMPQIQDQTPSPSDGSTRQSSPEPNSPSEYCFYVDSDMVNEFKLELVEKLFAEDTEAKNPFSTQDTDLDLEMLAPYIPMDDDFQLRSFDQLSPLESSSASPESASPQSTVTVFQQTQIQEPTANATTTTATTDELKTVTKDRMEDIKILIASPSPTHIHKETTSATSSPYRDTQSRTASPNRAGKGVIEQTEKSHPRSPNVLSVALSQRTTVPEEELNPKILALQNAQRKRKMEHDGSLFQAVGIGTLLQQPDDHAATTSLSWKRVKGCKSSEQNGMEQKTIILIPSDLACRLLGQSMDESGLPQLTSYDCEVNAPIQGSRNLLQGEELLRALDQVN
# Method in brief: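 Transient MRTU transfection of human HepG2 liver cells, 24 h compound treatment, then total RNA isolation, oligo(dT) reverse transcription, PCR amplification, fluorescent labelling and capillary electrophoresis of reporter fragments. Gain or loss relative to DMSO.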
# [13] = biological target: Hepatocyte nuclear factor 6 (Homo sapiens) (UniProt Q9UBC0); assay: ATG_HNF6_CIS: Attagene CIS-FACTORIAL HepG2 Assay for human Hepatocyte Nuclear Factor 6 (HNF6) (AID 2282952); settings: HepG2 Attagene cis-factorial HNF6 reporter transcription; actives raise or lower the signal
# Chain of Hepatocyte nuclear factor 6 (Homo sapiens) (Q9UBC0 whole entry, looked up): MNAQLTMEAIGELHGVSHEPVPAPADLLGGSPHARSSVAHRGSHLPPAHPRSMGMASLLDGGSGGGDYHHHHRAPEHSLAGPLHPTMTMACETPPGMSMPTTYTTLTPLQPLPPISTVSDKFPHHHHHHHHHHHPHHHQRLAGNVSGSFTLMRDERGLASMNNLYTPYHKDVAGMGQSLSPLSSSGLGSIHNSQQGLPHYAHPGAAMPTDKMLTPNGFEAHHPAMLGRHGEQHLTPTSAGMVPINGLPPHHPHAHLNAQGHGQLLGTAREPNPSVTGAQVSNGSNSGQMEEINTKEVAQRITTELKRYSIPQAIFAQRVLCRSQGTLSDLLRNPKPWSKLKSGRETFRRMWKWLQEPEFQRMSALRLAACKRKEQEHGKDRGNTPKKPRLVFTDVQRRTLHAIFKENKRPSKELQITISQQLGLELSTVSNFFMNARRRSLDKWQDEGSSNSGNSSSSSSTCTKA
# Method in brief: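 Multiplexed mRNA reporter assay in transfected HepG2; 24 h dosing; RT-PCR plus capillary electrophoresis fluorescence; DMSO-referenced bidirectional curve fitting.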
# [14] = biological target: Heat shock factor protein 1 (Homo sapiens) (UniProt Q00613); assay: ATG_HSE_CIS: Attagene CIS-FACTORIAL HepG2 Assay for human Heat Shock Transcription Factor 1 (HSE) (AID 2282953); settings: HepG2 HSE cis-reporter, Attagene RNA transcription; actives raise or lower the signal
# Chain of Heat shock factor protein 1 (Homo sapiens) (Q00613 whole entry, looked up): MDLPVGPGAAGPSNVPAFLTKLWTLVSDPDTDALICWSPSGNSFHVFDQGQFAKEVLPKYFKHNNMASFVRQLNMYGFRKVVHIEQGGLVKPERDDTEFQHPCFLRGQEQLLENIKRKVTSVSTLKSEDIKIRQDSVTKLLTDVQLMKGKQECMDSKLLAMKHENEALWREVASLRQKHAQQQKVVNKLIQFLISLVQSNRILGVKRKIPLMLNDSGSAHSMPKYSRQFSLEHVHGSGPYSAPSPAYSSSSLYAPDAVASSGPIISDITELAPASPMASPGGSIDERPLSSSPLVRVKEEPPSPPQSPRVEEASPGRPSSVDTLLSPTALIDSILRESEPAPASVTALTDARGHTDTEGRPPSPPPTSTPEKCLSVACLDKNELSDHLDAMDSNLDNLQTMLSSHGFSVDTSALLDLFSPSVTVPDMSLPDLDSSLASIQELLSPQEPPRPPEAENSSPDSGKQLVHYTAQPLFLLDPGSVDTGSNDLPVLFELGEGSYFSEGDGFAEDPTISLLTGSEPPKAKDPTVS
# Method in brief: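 HepG2, transient MRTU transfection, cis-promoter reporters (endogenous TF activity). 24 h compound. RNA → oligo(dT) RT → PCR → 6-FAM primer extension → HpaI cut → CE. Bidirectional fit vs DMSO.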
# [15] = ATG_MRE_CIS: Attagene CIS-FACTORIAL HepG2 Assay for human Metal Responsive Element (MRE) (AID 2282954); settings: HepG2 MRE cis-reporter transcription, Attagene multiplex; actives raise or lower the signal
# Method in brief: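 Transient MRTU transfection of HepG2 (FuGene 6); 24 h dosing; total RNA → oligo(dT) RT, PCR, 6-FAM primer extension, HpaI cut, CE. Bidirectional fit vs DMSO.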
# [16] = biological target: Paired box protein Pax-6 (Homo sapiens) (UniProt P26367); assay: ATG_Pax6_CIS: Attagene CIS-FACTORIAL HepG2 Assay for human Paired Box 6 (PAX6) (AID 2282956); settings: HepG2 CIS-FACTORIAL PAX6 reporter transcription, RNA readout; actives raise or lower the signal
# Chain of Paired box protein Pax-6 (Homo sapiens) (P26367 whole entry, looked up): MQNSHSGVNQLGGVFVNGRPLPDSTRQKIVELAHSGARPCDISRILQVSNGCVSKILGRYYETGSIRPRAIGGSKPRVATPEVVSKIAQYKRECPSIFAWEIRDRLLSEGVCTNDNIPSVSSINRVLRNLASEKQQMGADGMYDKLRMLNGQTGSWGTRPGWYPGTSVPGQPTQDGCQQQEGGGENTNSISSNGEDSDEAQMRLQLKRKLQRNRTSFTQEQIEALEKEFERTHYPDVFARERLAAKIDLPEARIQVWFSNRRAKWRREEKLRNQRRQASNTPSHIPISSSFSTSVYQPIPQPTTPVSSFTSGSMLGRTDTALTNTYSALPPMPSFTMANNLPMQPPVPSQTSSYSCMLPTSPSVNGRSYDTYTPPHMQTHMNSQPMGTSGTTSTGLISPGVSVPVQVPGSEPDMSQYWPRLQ
# Method in brief: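 Multiplexed cis-reporter HepG2 system; 24 h treatment; reporter mRNA read by RT-PCR/CE fluorescence; bidirectional fit vs DMSO.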
# [17] = ATG_PXRE_CIS: Attagene CIS-FACTORIAL HepG2 Assay for human Pregnane X Receptor Element (PXRE) (AID 2282957); settings: HepG2 Attagene CIS-FACTORIAL PXRE reporter, mRNA; actives raise or lower the signal
# Method in brief: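 Cells: HepG2, transiently transfected reporter units under cis promoter control. Exposure: 24 h. Detection: reporter mRNA via RT-PCR/CE fluorescence; bidirectional fitting, DMSO-referenced.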
# [18] = ATG_PPRE_CIS: Attagene CIS-FACTORIAL HepG2 Assay for human Peroxisome Proliferator-activated Response Element (PPRE) (AID 2282958); settings: HepG2 PPRE cis-element reporter, Attagene transcription factor profiling; actives raise or lower the signal
# Method in brief: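 HepG2, transient MRTU transfection (cis promoter elements, endogenous TFs). 24 h dosing. RNA → oligo(dT) RT → PCR → 6-FAM primer extension → HpaI digest → CE. Bidirectional fit vs DMSO.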
# [19] = ATG_RORE_CIS: Attagene CIS-FACTORIAL HepG2 Assay for human RAR-related Orphan Receptor Element (RORE) (AID 2282959); settings: HepG2 Attagene cis-factorial RORE reporter, mRNA; actives raise or lower the signal
# Method in brief: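 Transient MRTU transfection of human HepG2 liver cells (FuGene 6); 24 h compound exposure; TriZol RNA, oligo(dT) RT, PCR, FAM labeling, HpaI cut, CE fragment analysis. DMSO = negative control/baseline.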
# [20] = ATG_PBREM_CIS: Attagene CIS-FACTORIAL HepG2 Assay for human Phenobarbital-responsive Enhancer Module (PBREM) (AID 2282955); settings: HepG2 PBREM cis-reporter, Attagene multiplexed transcription; actives raise or lower the signal
# Method in brief: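 Endogenous transcription factors in human liver HepG2 cells drive a PBREM cis-element reporter, whose transcript level after 24 h treatment is quantified by RT-PCR with capillary electrophoresis; activity fitted in both directions against DMSO.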
smiles,measurement,setting,value
COc1ccc([N+](=O)[O-])cc1O,outcome,[1],inactive
same,outcome,[2],inactive
same,outcome,[3],inactive
same,outcome,[4],inactive
same,outcome,[5],inactive
same,outcome,[6],inactive
same,outcome,[7],inactive
same,outcome,[8],inactive
same,outcome,[9],inactive
same,outcome,[10],inactive
same,outcome,[11],inactive
same,outcome,[12],inactive
same,outcome,[13],inactive
same,outcome,[14],inactive
same,outcome,[15],inactive
same,outcome,[16],inactive
same,outcome,[17],inactive
same,outcome,[18],inactive
same,outcome,[19],inactive
CCOc1ccc(N)cc1,outcome,[1],inactive
same,outcome,[2],inactive
same,outcome,[3],inactive
same,outcome,[4],inactive
same,outcome,[5],inactive
same,outcome,[6],inactive
same,outcome,[7],inactive
same,outcome,[8],inactive
same,outcome,[9],inactive
same,outcome,[10],inactive
same,outcome,[11],inactive
same,outcome,[12],inactive
same,outcome,[13],inactive
same,outcome,[14],inactive
same,outcome,[15],inactive
same,outcome,[20],inactive
same,outcome,[16],inactive
same,AC50,[17],46.6 µM (active)
same,outcome,[19],inactive
O=S(=O)(F)C(F)(F)C(F)(F)C(F)(F)C(F)(F)F,outcome,[1],inactive
same,outcome,[2],inactive
same,outcome,[3],inactive
same,outcome,[4],inactive
same,outcome,[5],inactive
same,outcome,[6],inactive
same,outcome,[7],inactive
same,outcome,[8],inactive
same,outcome,[9],inactive
same,outcome,[10],inactive
same,outcome,[11],inactive
same,outcome,[12],inactive
same,outcome,[13],inactive
same,outcome,[14],inactive
same,outcome,[15],inactive
same,outcome,[20],inactive
same,outcome,[16],inactive
same,outcome,[17],inactive
same,outcome,[18],inactive
same,outcome,[19],inactive
CCCCCCCCCCCCCCC(Br)C(=O)O (stereo unspecified),outcome,[1],inactive
same,outcome,[2],inactive
same,AC50,[3],62.4 µM (active)
same,outcome,[4],inactive
same,outcome,[5],inactive
same,AC50,[6],137 µM (active)
same,outcome,[7],inactive
same,AC50,[8],159 µM (active)
same,outcome,[9],inactive
same,AC50,[10],164 µM (active)
same,AC50,[11],183 µM (active)
same,AC50,[12],150 µM (active)
same,AC50,[13],187 µM (active)
same,AC50,[14],154 µM (active)
same,AC50,[15],161 µM (active)
same,AC50,[20],100 µM (active)
same,AC50,[16],142 µM (active)
same,outcome,[17],inactive
same,AC50,[18],42.2 µM (active)
same,AC50,[19],111 µM (active)
NC(=O)c1ccc(N)nc1,outcome,[1],inactive
same,AC50,[2],100 µM (active)
same,outcome,[3],inactive
same,outcome,[4],inactive
same,outcome,[5],inactive
same,outcome,[6],inactive
same,outcome,[7],inactive
same,outcome,[8],inactive
same,outcome,[9],inactive
same,outcome,[10],inactive
same,outcome,[11],inactive
same,outcome,[12],inactive
same,outcome,[13],inactive
same,outcome,[14],inactive
same,outcome,[15],inactive
same,outcome,[20],inactive
same,outcome,[16],inactive
same,outcome,[17],inactive
same,outcome,[19],inactive
Brc1ccc(Oc2c(Br)cc(Br)cc2Br)c(Br)c1,outcome,[1],inactive
same,outcome,[2],inactive
same,outcome,[3],inactive
same,outcome,[4],inactive
same,outcome,[5],inactive
same,outcome,[6],inactive
same,outcome,[7],inactive
same,outcome,[8],inactive
same,outcome,[9],inactive
same,outcome,[10],inactive
same,outcome,[11],inactive
same,outcome,[12],inactive
same,outcome,[13],inactive
same,outcome,[14],inactive
same,outcome,[15],inactive
same,outcome,[20],inactive
same,outcome,[16],inactive
same,outcome,[17],inactive
same,outcome,[19],inactive
CCOC(=O)Cc1ccccc1,outcome,[1],inactive
same,outcome,[2],inactive
same,outcome,[3],inactive
same,outcome,[4],inactive
same,outcome,[5],inactive
same,outcome,[6],inactive
same,outcome,[7],inactive
same,outcome,[8],inactive
same,outcome,[9],inactive
same,outcome,[10],inactive
same,outcome,[11],inactive
same,outcome,[12],inactive
same,outcome,[13],inactive
same,outcome,[14],inactive
same,outcome,[15],inactive
same,outcome,[20],inactive
same,outcome,[16],inactive
same,outcome,[17],inactive
same,outcome,[18],inactive
same,outcome,[19],inactive
